Experimental data taken from PubChem BioAssay AID1159580 (chemical genetic matrix, 2015).
Where “and” joins values, the source holds several entries; their conditions need not be identical. Identical values can stand only once. Screen size: about 5,500 compounds; about 2,000 (36%) were called active. Roughly 18% stayed inconclusive and do not appear here. Rule as the data show it: active = normalized growth mostly below about 0.91 (no sharp cut-off); inconclusive = no clear call, values can overlap the other calls; inactive = mostly above about 0.92. Some of the results follow.

Assay: chemical genetic growth profiling, strain panel (AID 1159580);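 also: tested at 20 µM; growth read once vehicle control cultures reached saturation at 30 °C; 1 = growth at the plate median or of vehicle wells; lower values mean less growth of the strain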
Conditions: S. cerevisiae deletion strains, growth OD

Measured: normalized growth

CCOC(N)=O
inactive: locus YAL013W, strain DEP1, hits give low values 0.999 | locus YAL021C, strain ccr4, hits give low values 0.989 | locus YAL026C, strain drs2, hits give low values 1 | locus YAL030W, strain snc1, hits give low values 0.994 | locus YBL061C, strain skt5, hits give low values 0.997 | locus YBR009C, strain hhf1, hits give low values 0.987 | locus YBR021W, strain FUR4, hits give low values 0.97 | locus YBR023C, strain chs3, hits give low values 0.993 | locus YBR171W, strain sec66, hits give low values 0.99 | locus YBR229C, strain ROT2, hits give low values 0.999 | locus YBR231C, strain swc5, hits give low values 0.995 | locus YBR279W, strain paf1, hits give low values 0.991 | locus YCL011C, strain gbp2, hits give low values 0.988 | locus YCL016C, strain dcc1, hits give low values 1 | locus YCL029C, strain bik1, hits give low values 1.01 | locus YCL061C, strain MRC1, hits give low values 0.995 | locus YCL069W, strain vba3, hits give low values 0.997 | locus YCR088W, strain abp1, hits give low values 1 | locus YDL005C, strain med2, hits give low values 0.986 | locus YDL035C, strain GPR1, hits give low values 1.01 | locus YDL040C, strain nat1, hits give low values 0.989 | locus YDL074C, strain BRE1, hits give low values 1 | locus YDL101C, strain DUN1, hits give low values 1 | locus YDL134C, strain PPH21, hits give low values 1.01 | locus YDL185W, strain tfp1, hits give low values 1.01 | locus YDL192W, strain arf1, hits give low values 1.01 | locus YDR001C, strain nth1, hits give low values 1 | locus YDR069C, strain doa4, hits give low values 0.985 | locus YDR101C, strain arx1, hits give low values 1 | locus YDR137W, strain rgp1, hits give low values 1.01 | locus YDR150W, strain NUM1, hits give low values 1 | locus YDR159W, strain sac3, hits give low values 0.984 | locus YDR162C, strain NBP2, hits give low values 0.973 | locus YDR195W, strain ref2 0.933 | locus YDR297W, strain sur2, hits give low values 0.992 | locus YDR318W, strain mcm21, hits give low values 1.02 | locus YDR334W, strain swr1, hits give low values 1 | locus YDR335W, strain msn5, hits give low values 0.997 | locus YDR388W, hits give low values 1.01 | locus YDR392W, strain spt3, hits give low values 0.997 | locus YDR502C, strain sam2, hits give low values 1 | locus YEL003W, strain gim4, hits give low values 0.997 | locus YEL037C, strain rad23, hits give low values 1.01 | locus YEL061C, strain CIN8 (second series), hits give low values 1.01 | locus YEL061C, strain CIN8, hits give low values 1 | locus YER015W, strain faa2, hits give low values 0.993 | locus YER016W, strain bim1, hits give low values 0.997 | locus YER110C, hits give low values 1.01 | locus YER111C, strain swi4, hits give low values 0.995 | locus YER155C, strain BEM2 (second series), hits give low values 0.994 | locus YER155C, strain BEM2, hits give low values 1 | locus YER167W, strain BCK2, hits give low values 1.01 | locus YFR010W, strain ubp6, hits give low values 0.997 | locus YGL078C, strain dbp3, hits give low values 1.01 | locus YGL086W, strain mad1, hits give low values 1.01 | locus YGL167C, strain pmr1, hits give low values 0.987 | locus YGL173C, strain kem1, hits give low values 0.982 | locus YGL227W, strain vid30, hits give low values 0.983 | locus YGL240W, strain doc1, hits give low values 0.982 | locus YGL248W, strain PDE1, hits give low values 1 | locus YGL253W, strain hxk2, hits give low values 0.993 | locus YGR078C, strain PAC10, hits give low values 0.991 | locus YGR135W, strain pre9, hits give low values 0.991 | locus YGR229C, strain SMI1, hits give low values 0.985 | locus YGR252W, strain gcn5, hits give low values 1.08 | locus YHR013C, strain ard1, hits give low values 0.975 | locus YHR027C, strain rpn1, hits give low values 0.997 | locus YHR030C, strain SLT2, hits give low values 1.01 and 0.987 | locus YHR079C, strain IRE1 (second series), hits give low values 1.01 | locus YHR079C, strain IRE1, hits give low values 0.983 | locus YHR094C, strain hxt1, hits give low values 1 | locus YHR129C, strain ARP1, hits give low values 1.01 | locus YHR142W, strain chs7, hits give low values 0.995 | locus YHR200W, strain rpn10, hits give low values 1.01 | locus YIL066C, strain RNR3, hits give low values 1.03 | locus YIL073C, strain SPO22, hits give low values 1.06 | locus YIL125W, strain kgd1, hits give low values 1 | locus YIR030C, strain dcg1, hits give low values 1 | locus YJL092W, strain hpr5, hits give low values 0.995 | locus YJL095W, strain BCK1 (second series), hits give low values 0.992 | locus YJL095W, strain BCK1, hits give low values 1.01 and 0.996 | locus YJL115W, strain asf1, hits give low values 0.999 | locus YJL129C, strain trk1, hits give low values 1 | locus YJL134W, strain LCB3, hits give low values 1.01 | locus YJL154C, strain vps35, hits give low values 1 | locus YJL164C, strain tpk1, hits give low values 0.991 | locus YJL166W, strain qcr8, hits give low values 0.99 | locus YJL168C, strain set2, hits give low values 1.02 | locus YJL187C, strain SWE1 (second series), hits give low values 1.02 | locus YJL187C, strain SWE1, hits give low values 0.997 | locus YJR043C, strain POL32, hits give low values 1.02 | locus YJR066W, strain TOR1, hits give low values 0.959
